Source: PubChem
Rows were chosen to be rich in hits. Some 19% of all compounds tested hit in one or more screens of this group.
TDP1 cell CPT: DT40-hTDP1 cell growth loss with CPT; chicken DT40 Tdp1-/-;hTDP1 cells + 20 nM CPT, ATP luminescence, 48 h; Potency, µM (titrated, usually from 46.2 µM), for inactives: at the highest dose activity change, negative = growth inhibition, usual class: inhibitors; 12% of 420,000 active; note: potency is the fitted concentration of half-maximal effect; % is set by controls: 0 for no effect and ±100 for the full control effect; nearly all actives have a fitted effect of over 55% in size
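Chicken DT40 Tdp1-/- cells complemented with human TDP1, 400 cells/well, exposed to compounds plus 20 nM camptothecin for at least 48 h at 37 C; viability read as ATP content by CellTiter-Glo luminescence.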
TGFb SMAD3 inh: inhibitors of TGF-b signaling; HepG2 CAGA-GFP TGF-b/SMAD3 reporter, GFP fluorescence, 18 h; TGF-beta stimulated, 500 pg/mL final; Potency, µM (titrated, usually from 46.1 µM), for the others: top-dose activity, negative = inhibition, actives largely listed as inhibitors; 1.2% of 410,000 active; AID 588855; note: potency is the fitted concentration of half-maximal effect; % is set by controls: 0 for no effect and ±100 for the full control effect; nearly all actives have a fitted effect of over 65% in size
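First, reporter cells (HEPG2 CAGA-GFP) rested 2 h at 37 degrees C. Next, compounds were pinned in and TGF-beta added to 500 pg/mL final. After 18 h, GFP was imaged per cell and summed per well.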
IL-1B inflam inh: inhibitors of inflammasome signaling (IL-1 beta secretion) | AID 743279 | 4.7% of 360,000 active | activity change, % at 57.5 µM | THP-1 LPS/ATP IL-1B secretion, AlphaLISA, 16 h; stronger effect = lower value; in the data active = activity change below about -50%; inconclusive = mostly about -30% to -49%; note: % is set by controls: 0 for no effect and ±100 for the full control effect
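Secreted IL-1B measured by AlphaLISA bead assay after 16 h compound exposure of THP-1 cells; compounds (final up to 57.5 uM) added 1 h before LPS (250 ng/mL) and ATP (1.25 mM) stimulation; lower signal means less secretion.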
ASM inhibitor: human S-ASM enzyme inhibition; P17405; placental ASM, HMU-PC fluorogenic substrate, 60 min; Potency, µM (series often up to 57.5 µM), inactives show at the top dose activity change, negative = inhibition, usual class: inhibitors; 0.006% of 340,000 active; note: potency is the fitted concentration of half-maximal effect
Target sequence (P17405 47-631 limits assumed): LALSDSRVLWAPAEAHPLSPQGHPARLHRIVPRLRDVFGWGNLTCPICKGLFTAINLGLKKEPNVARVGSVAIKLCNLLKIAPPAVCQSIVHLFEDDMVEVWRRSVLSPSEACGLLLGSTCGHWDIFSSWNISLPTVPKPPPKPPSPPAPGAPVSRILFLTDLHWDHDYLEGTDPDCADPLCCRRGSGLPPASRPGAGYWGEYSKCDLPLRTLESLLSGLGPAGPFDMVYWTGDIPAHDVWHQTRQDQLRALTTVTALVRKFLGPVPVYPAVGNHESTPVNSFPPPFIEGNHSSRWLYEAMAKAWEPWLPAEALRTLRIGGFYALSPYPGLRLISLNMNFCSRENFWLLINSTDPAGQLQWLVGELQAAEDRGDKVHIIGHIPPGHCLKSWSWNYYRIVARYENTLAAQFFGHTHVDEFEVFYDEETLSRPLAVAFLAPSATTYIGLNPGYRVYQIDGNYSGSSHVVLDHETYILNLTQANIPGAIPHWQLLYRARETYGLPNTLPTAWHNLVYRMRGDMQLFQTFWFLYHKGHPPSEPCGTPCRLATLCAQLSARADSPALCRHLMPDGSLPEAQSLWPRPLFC
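Human placenta-derived ASM preincubated with compound 10 min at room temperature, then reacted with 9 uM (final) fluorogenic HMU-PC substrate for 60 min at 37 C. Stop solution raises pH to 10; fluorescence read at Ex 386/Em 447 nm.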
HepG2 viability: kills HepG2 cells in TGF-b inhibitor counter-screen; AID 588856; 0.76% of 410,000 active; HepG2 CAGA-GFP viability, ATP luminescence, 18 h; Potency, µM (titrated, usually from 46.1 µM), for the others: top-dose activity change, negative = cytotoxicity, usual class: cytotoxic; note: potency is the fitted concentration of half-maximal effect
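CellTiter-Glo luminescence gave cytotoxicity after 18 hours at 37 degrees C. The cells were HepG2 CAGA-GFP in 1% FBS DMEM, stimulated with 500 pg/mL TGF-beta after compound addition. %Activity was normalised to no-cell wells (complete cell-killing) and DMSO (no toxicity), and curves were fitted and classified.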
TDP1 cell noCPT: qHTS for Inhibitors of human tyrosyl-DNA phosphodiesterase 1 (TDP1): qHTS in cells in absence of CPT; DT40 Tdp1-/- hTDP1 cells, no CPT, ATP luminescence, 48 h; Potency, µM (top dose mostly 46.2 µM), for inactives: at the highest dose activity change, negative = growth inhibition, actives largely listed as inhibitors; 15% of 420,000 active; AID 686978, 2013; note: potency is the fitted concentration of half-maximal effect; % is set by controls: 0 for no effect and ±100 for the full control effect; nearly all actives have a fitted effect of over 55% in size
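No-CPT arm: Tdp1-/-;hTDP1 DT40 cells (400/well) plus compounds, incubated ≥48 hr at 37 °C. Readout CellTiter-Glo luminescence.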
Active calls of the source: *. Unless noted, calls come from the whole dose curve; as a rule, active = well fitted curve in the direction sought with a large enough effect; inconclusive = small, poorly fitted or top-dose-only effect, or another doubt; inactive = no such curve, though single readings can be large; an effect the other way counts as inactive or inconclusive.

How did O=C(N/N=C\c1cc(Br)ccc1O)c1ccc(S(=O)(=O)N2CCCCC2)cc1 do in these assays?
TDP1 cell CPT: 4.1µM*; TGFb SMAD3 inh: inconclusive; IL-1B inflam inh: 91; ASM inhibitor: -2%; HepG2 viability: -24%; TDP1 cell noCPT: 2.9µM*

What do the screens show for `CC(=O)OCC(NC(=O)C(C)NC(=O)OC(C)(C)C)C1OC(n2cc(C)c(=O)[nH]c2=O)C(OC(C)=O)C1OC(C)=O` (stereo not given)?
TGFb SMAD3 inh: -15%; HepG2 viability: -8%

Results for COc1ccccc1CNS(=O)(=O)c1c(C(=O)N2CCC(C)CC2)c(C)n(C)c1C ?
TDP1 cell CPT: -10%; TGFb SMAD3 inh: inconclusive; HepG2 viability: -11%; TDP1 cell noCPT: -23%

What do the screens show for `Nc1c(C(=O)Nc2ccccc2Cl)c2ccccn2c1C(=O)c1ccc(Cl)cc1`?
TDP1 cell CPT: -14%; TGFb SMAD3 inh: 0%; HepG2 viability: 4%; TDP1 cell noCPT: -24%

Results for O=C(c1ccc(Cl)cc1)N1CCC(O)(CSc2ccc(Cl)cc2Cl)CC1 ?
TDP1 cell CPT: 16µM*; TGFb SMAD3 inh: inconclusive; IL-1B inflam inh: -20; ASM inhibitor: -13%; HepG2 viability: -73%; TDP1 cell noCPT: inconclusive

Results for COc1ccccc1C(CC(=O)O)c1ccc2c(c1)OCO2 (stereo not given) ?
TDP1 cell CPT: -1%; TGFb SMAD3 inh: -6%; IL-1B inflam inh: 43; ASM inhibitor: 3%; HepG2 viability: 0%; TDP1 cell noCPT: 27%

Results for COc1cc(NC(=O)CCc2c(C)nc3cc(-c4ccccc4)nn3c2C)cc(OC)c1OC ?
TDP1 cell CPT: inconclusive; TGFb SMAD3 inh: 1%; HepG2 viability: 6%; TDP1 cell noCPT: 21µM*

How did N#CCCSC(=S)C1CCCC1=N (stereo not given) do in these assays?
TDP1 cell CPT: -2%; TGFb SMAD3 inh: 2%; IL-1B inflam inh: -10; HepG2 viability: -22%; TDP1 cell noCPT: inconclusive

What do the screens show for `O=C(O)c1cccc(N(CCO)CCO)c1`?
TDP1 cell CPT: -6%; TGFb SMAD3 inh: 3%; IL-1B inflam inh: 5; ASM inhibitor: 12%; HepG2 viability: -4%; TDP1 cell noCPT: 12%

What do the screens show for `CCCN(CCC)C(=O)C1CC(=O)OC12CCCCC2` (stereo not given)?
TDP1 cell CPT: -18%; TGFb SMAD3 inh: -8%; IL-1B inflam inh: -4; ASM inhibitor: 2%; HepG2 viability: -6%; TDP1 cell noCPT: -28%

Results for O=C(Cc1cccc(NC(=O)C2CCN(C(=O)CCc3ccccc3)CC2)c1)Nc1cccc(C(=O)N2CCCC2)c1 ?
TDP1 cell CPT: inconclusive; TGFb SMAD3 inh: -1%; IL-1B inflam inh: -1; ASM inhibitor: -1%; HepG2 viability: 0%; TDP1 cell noCPT: 16µM*

What do the screens show for `COc1cccc(-n2c(SCC(=O)Nc3c(C)cc(C)cc3C)nc3c([nH]c4ccccc43)c2=O)c1`?
TDP1 cell CPT: 12µM*; TGFb SMAD3 inh: -1%; HepG2 viability: -26%; TDP1 cell noCPT: 13µM*

What do the screens show for `Cc1ccc(C(=O)N/C(=C\c2cccs2)C(=O)NCCCN2CCOCC2)cc1`?
TDP1 cell CPT: 21%; TGFb SMAD3 inh: -21%; IL-1B inflam inh: 4; ASM inhibitor: 9%; HepG2 viability: -12%; TDP1 cell noCPT: -11%

What do the screens show for `Cc1nc2ccccc2c(=O)n1-c1ccc(NC(=O)c2ccc([N+](=O)[O-])cc2)cc1`?
TDP1 cell CPT: inconclusive; TGFb SMAD3 inh: inconclusive; HepG2 viability: -27%; TDP1 cell noCPT: inconclusive

How did C=CCn1c(=O)c(C(=O)NCCc2ccccc2)c(O)c2ccccc21 do in these assays?
TDP1 cell CPT: 21µM*; TGFb SMAD3 inh: -26%; IL-1B inflam inh: 12; ASM inhibitor: -7%; HepG2 viability: -20%; TDP1 cell noCPT: inconclusive

How did COc1ccccc1CN(C)CC(=O)c1c(C)[nH]c2ccccc12 do in these assays?
TDP1 cell CPT: 18µM*; TGFb SMAD3 inh: -5%; HepG2 viability: -27%; TDP1 cell noCPT: 18µM*

Results for CC1(C)CC(=O)C=C(c2ccc(-c3cccc4c3sc3ccccc34)cc2)C1=O ?
TDP1 cell CPT: inconclusive; TGFb SMAD3 inh: 4%; IL-1B inflam inh: -6; HepG2 viability: -30%; TDP1 cell noCPT: 18µM*

What do the screens show for `CCC(C)Cn1c(/C=C/c2ccccc2)nc2ccccc21` (stereo not given)?
TDP1 cell CPT: 9.2µM*; TGFb SMAD3 inh: inconclusive; HepG2 viability: -55%; TDP1 cell noCPT: 9.2µM*

What do the screens show for `O=C(c1ccc(COc2ccccc2Cl)o1)N1N=C(C(F)F)CC1(O)C(F)F` (stereo not given)?
TDP1 cell CPT: 23µM*; TGFb SMAD3 inh: inconclusive; IL-1B inflam inh: inconclusive; ASM inhibitor: -16%; HepG2 viability: -65%; TDP1 cell noCPT: 16µM*

Results for Cc1ccc(-c2c(C#N)c(N)n3c(nc4ccccc43)c2C#N)cc1 ?
TDP1 cell CPT: 21µM*; TGFb SMAD3 inh: inconclusive; IL-1B inflam inh: -24; ASM inhibitor: 67%; HepG2 viability: -23%; TDP1 cell noCPT: 16µM*

Results for Cn1c(N)c(C(=O)COC(=O)c2cc(-c3ccccc3)nc3ccccc23)c(=O)n(Cc2ccccc2)c1=O ?
TDP1 cell CPT: inconclusive; TGFb SMAD3 inh: -46%; IL-1B inflam inh: 0; ASM inhibitor: 0%; HepG2 viability: 6%; TDP1 cell noCPT: inconclusive

How did Cc1cc(C)nc(-n2ncc3c2CC(c2ccccc2)CC3=O)n1 (stereo not given) do in these assays?
TDP1 cell CPT: -16%; TGFb SMAD3 inh: inconclusive; IL-1B inflam inh: 90; ASM inhibitor: -2%; HepG2 viability: 7%; TDP1 cell noCPT: inconclusive

Results for O=C(Cn1cc(SCc2ccc(F)cc2)c2ccccc21)N1CCOCC1 ?
TDP1 cell CPT: inconclusive; TGFb SMAD3 inh: 0%; IL-1B inflam inh: 0; ASM inhibitor: -1%; HepG2 viability: -4%; TDP1 cell noCPT: 16µM*
